Assay outcomes from PubChem.
Sampled rows, rich in hits. Any-hit rate of the full collection: about 2.4%.
ANO1 activ – activates or potentiates the mouse TMEM16A chloride channel; HEK293 TMEM16A/YFP-H148Q/I152L, iodide quench fluorescence; hits give low values; B-score at 10 µM; hit rate 0.3% among 340,000;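 active means fluorescence-ratio B-score plate-corrected deviation score at least 3 library SD below zero, with starting fluorescence score within 5 deviations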;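 further: channel opened by trigger with iodide after compound preincubation; score built on the fluorescence ratio of max minus min over baseline; more negative score means more quench and so TMEM16A activation or potentiation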
CHT allo act – human CHT allosteric activation; Q9GZV3; B-score at 10 µM; AID 488977; hit rate 0.49% among 310,000; CHT-expressing cells, membrane potential dye, choline EC20; hits give high values; LV-AA mutant CHT in HEK293 cells;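 active means initial fluorescence not abnormally high and integrated response B-score, plate-corrected, over 3 SD above library mean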
CHT block – inhibitors of human choline transporter CHT; CHT-expressing cells, membrane potential dye, choline response; hits give low values; B-score at 10 µM; hit rate 0.86% among 310,000;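 active means B-score over 3 SD under the library average, and starting fluorescence ratio not unusually high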;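 further: choline stimulus applied at its EC90 after an EC20 pre-addition; B-score computed on integrated fluorescence ratio after choline addition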
TMEM16A inh – inhibitors of mouse TMEM16A calcium-activated chloride channel; AID 588511; normalized B-score (activity score, 25-100; higher = stronger inhibition) at 10 µM; hit rate 1.2% among 310,000; Q8BHY3; HEK293 TMEM16A/YFP iodide influx fluorescence, ionomycin;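 active means ratio plate-corrected score three or more library SD toward inhibition, starting fluorescence score within five deviations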;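 further: score derived from kinetic fluorescence span divided by baseline fluorescence per well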
CHT act confirm – human CHT activation, confirmatory screen | shares compounds with CHT allo act | CHT-expressing cells, membrane potential dye fluorescence (FDSS); % of choline EC20–EC90 response window; HEK293 expressing CHT LV-AA mutant; choline added at its EC20 | activation, % at 10 µM | hit rate 91% among 2,500 | AID 504833;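 active means primary screen active, with duplicate mean activation above negative control mean plus 3 SD, cut at about 11% in these data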
HEK293 MP dye – counter-screen for CHT activators: effect in parental HEK293 cells | shares compounds with CHT allo act | membrane potential dye fluorescence (FDSS); measured after EC20 choline addition | ratio readout change at 10 µM, hits read low | hit rate 62% among 2,500;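 active means duplicate-averaged ratio beyond 3 SD from buffer wells, up or down, though filed actives are nearly all decreases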
Each line names hits and unclear results; the compound was inactive in the other large screens (follow-up assays come after a bar, where shown).

C/C(=N\Nc1ccccn1)c1ccc(C#N)cc1	none | CHT act confirm 29.8 | HEK293 MP dye -55.9
CCc1ccc(C(O)(CNCc2ccccc2)c2ccccc2)cc1 (stereo unspecified)	none | CHT act confirm 24.5 | HEK293 MP dye inactive
C=CCn1c(SCc2ccc(C#N)cc2)nnc1-c1cccc(Cl)c1	none
Cc1c(C)c2c(OCC(=O)N[C@@H](CC(C)C)C(=O)O)cc3c(c2oc1=O)CCC(C)(C)O3	none
Cc1c(C)n(CCN(C)C)c2ncnc(NCc3ccccc3)c12	none | CHT act confirm 46 | HEK293 MP dye -48
Cc1cc(NCCCn2ccnc2)n2nc(C)c(-c3ccccc3)c2n1	CHT allo act 8.5 | CHT act confirm 47 | HEK293 MP dye -57
CC(C)C(=O)N1CCN(c2ccccc2NC(=O)c2ccc(C#N)cc2F)CC1	CHT allo act 7.7 | CHT act confirm 54 | HEK293 MP dye inactive
CC1CCN(c2nc(-c3ccncc3)nc3ccccc23)CC1	none
CCCCC1CCC(C(=O)NC2CCS(=O)(=O)C2)CC1 (stereo unspecified)	none | CHT act confirm 10 | HEK293 MP dye inactive
Cc1ccc(S(=O)(=O)c2nc(-c3ccco3)oc2SC(C)C)cc1	none | CHT act confirm 15 | HEK293 MP dye inactive
Cc1ccn2cc(-c3ccc(O)c(O)c3)nc2c1	none | CHT act confirm 36 | HEK293 MP dye -40
CC[n+]1c(/C=C/c2ccc(OC(C)=O)c(OC)c2)ccc2ccccc21	CHT allo act 7.2 | CHT act confirm 45 | HEK293 MP dye -74
C[n+]1c2n(c3ccccc31)N=C(c1cc(C(C)(C)C)c(O)c(C(C)(C)C)c1)CS2	CHT allo act 40, TMEM16A inh 100 | CHT act confirm 66 | HEK293 MP dye -36
Cc1ccc(-c2n[nH]c(=O)c3ccccc23)cc1S(=O)(=O)NCCO	none
C/C(=N\OC(=O)NC(C)C)c1sc(-c2ccccc2)nc1C	none
Cn1ccnc1-c1nc2ccccc2[nH]c1=O	CHT allo act 7.09 | CHT act confirm 63.1 | HEK293 MP dye -54.7
CCOc1ccccc1N1CCN(C(=O)c2cc3cc(OC)ccc3[nH]2)CC1	none
Clc1ccc(-c2cn(-c3ccccc3)c3[n+]2CCS3)cc1	none | CHT act confirm 41 | HEK293 MP dye -40
Cc1cccc(-c2sc(Nc3ccccc3)n[n+]2-c2ccc(F)cc2)c1	CHT allo act 8.9 | CHT act confirm 52 | HEK293 MP dye inactive
CCOC(=O)c1c(NC(C)=O)sc2c1CCN(Cc1ccccc1)C2	CHT allo act 6.4 | CHT act confirm 40 | HEK293 MP dye -60
CCN1CCN(Cc2cc(=O)oc3cc(C)cc(C)c23)CC1	CHT allo act 7.1 | CHT act confirm 40 | HEK293 MP dye -42
CCOc1cc(NC(=S)NCCCN2CCOCC2)c(OCC)cc1NC(=O)C1CC1	none
COc1cc(/C=N/Nc2nncc3ccccc23)cc(OC)c1OC	CHT allo act 7.6 | CHT act confirm 40 | HEK293 MP dye -48
Cc1ccc(S(=O)(=O)Nc2cnn(-c3ccccc3)c(=O)c2Cl)cc1	none
O=C(CSCc1c[nH]c(=O)[nH]c1=O)OCC(=O)c1ccc(Br)cc1	none
CN(C(=S)NC(=O)c1ccccc1)C1CCCCC1	none
O=C(Nc1ccccc1)OCc1cncs1	none
CCC(C)COC(=O)C(C#N)c1nc2ccccc2nc1N1CCCCC1 (stereo unspecified)	none
Cc1cc(C)n2nc(C(=O)Nc3nccs3)nc2n1	none | CHT act confirm 54 | HEK293 MP dye -27
CCOC(=O)c1c(C)[nH]c(C(=O)OC(C)C(=O)Nc2ccccc2OC)c1C (stereo unspecified)	none
O=Cc1cn(CC(=O)N2CCCCCC2)c2ccccc12	none
Cc1cccc(C(=O)NCc2nnc3c4ccccc4c(-c4ccccc4)nn23)c1	none
CCC(=O)N(CCC(c1ccc(C)cc1)c1ccco1)Cc1ccco1 (stereo unspecified)	CHT allo act 8.7 | CHT act confirm 40 | HEK293 MP dye inactive
O=C1CCC(C(=O)N(Cc2cccs2)C2(C(=O)NC3CCCCC3)CCCCC2)N1 (stereo unspecified)	CHT allo act 6.95 | CHT act confirm 31.3 | HEK293 MP dye inactive
O=C(O)c1cc(C(=O)O)cc(N2C(=O)CSC2=S)c1	none
CCN(CC)S(=O)(=O)c1ccc2c(c1)c(=O)c(C(=O)NCCN(C)CCc1ccccc1)cn2C	none
O=C(NCC1CC1)[C@@H]1C[C@H]1[C@@H](NP(=O)(c1ccccc1)c1ccccc1)c1ccccc1	none | CHT act confirm inactive | HEK293 MP dye inactive
Brc1cnc(N2CCCC2)nc1N1CCOCC1	none | CHT act confirm 16.2 | HEK293 MP dye -20.4
Cc1oc(C(C)(C)C)cc1C(=O)Nc1cccc(/C=C\C(=O)O)c1	none
COc1ccccc1-c1nnc(SC(C)C(=O)NCC2CCCO2)n1C (stereo unspecified)	none (no result: CHT allo act, CHT block, TMEM16A inh)
CCCCCCCCCCOC(=O)Cn1c(COc2cccc(C)c2)[n+](C)c2ccccc21	TMEM16A inh 100 | CHT act confirm inactive | HEK293 MP dye -40.7
CCN(CC)S(=O)(=O)c1cnccc1N1CCN(c2cccc(Cl)c2)CC1	CHT allo act 9.3 | CHT act confirm 13 | HEK293 MP dye inactive
CC1CCN(c2nc3c(c(=O)[nH]c(=O)n3C)n2CCSc2ncccn2)CC1	none (no result: CHT allo act, CHT block, TMEM16A inh)
Cc1cc2c(c(=O)o1)C(c1ccc([N+](=O)[O-])o1)C(C#N)=C(N)O2 (stereo unspecified)	none
Cc1cc(N2CCOCC2)c2c(N)cc(C)c(C)c2n1	none | CHT act confirm 55 | HEK293 MP dye -73
O=C(NC1CCCCC1)C(c1ccc2ncccc2c1)N(Cc1ccc(F)cc1)C(=O)c1cccs1 (stereo unspecified)	none | CHT act confirm 31 | HEK293 MP dye inactive
CCOC(=O)c1cnc2cc(C)ccn2c1=O	CHT allo act 8.5 | CHT act confirm 52 | HEK293 MP dye -49
O=[N+]([O-])c1ccc(N/N=C/C=C/c2ccco2)cc1	CHT allo act 8.1 | CHT act confirm 12 | HEK293 MP dye inactive
Cc1cc(C)n2nc(C(=O)Nc3cccnc3)nc2n1	CHT allo act 8.7 | CHT act confirm 47 | HEK293 MP dye -48
CCOc1ccccc1NC(=O)CSc1nc2ccccc2nc1N1CCOCC1	none
CC(C)c1ccccc1NC(=O)Cn1c(-c2ccccc2Cl)nc2ccccc21	none | CHT act confirm 21.6 | HEK293 MP dye inactive
NC1C2CN(c3nc4c(cc3F)c(=O)c(C(=O)O)cn4-c3ccc(F)cc3F)CC12 (stereo unspecified)	CHT allo act 7.9 | CHT act confirm 60 | HEK293 MP dye -67
CCOC(=O)C1(CCOc2ccccc2)CCN(Cc2cc(OC)ccc2OC)CC1	none | CHT act confirm 30 | HEK293 MP dye inactive
O=C(C[n+]1ccccc1)N/N=C/c1cc(Br)cc(Br)c1O	none
Cc1ccc(OCC(=O)Oc2ccc(C(C)C)cc2)cc1	none
CCCN(CCC)C1=CC(=[N+]2CCCC2)CC(C)(C)C1	CHT allo act 12 | CHT act confirm 35.1 | HEK293 MP dye inactive
